Source: the supplement of paper PMC6411743
± gives the standard deviation of the averaged measurements. The full data set covers some 5,400 targets. This sample favours those with the largest changes.

What follows are targets tested with Nc1nc2c(ncn2[C@@H]2O[C@H](COP(=O)(O)OP(=O)(O)OP(=O)(O)O)[C@@H](O)[C@H]2O)c(=O)[nH]1 [guanosine triphosphate] (assay: NP40-soluble protein abundance relative to vehicle (solubility fold change) (ratio); higher = more soluble protein in presence of GTP). Conditions: concentration: 0.1mM.
Outline: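 Values are fold changes against the detergent-processed vehicle, based on vsn-normalised intensities. Jurkat crude lysate was treated at eight concentrations from 0.1 to 10 mM (10 min at room temperature, then 3 min at 37 °C), solubilised with 0.8% NP40 and benzonase, ultracentrifuged and analysed by TMT-labelled LC-MS/MS over three independent experiments.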

Sequence of UniProt O00567 (O00567 whole entry): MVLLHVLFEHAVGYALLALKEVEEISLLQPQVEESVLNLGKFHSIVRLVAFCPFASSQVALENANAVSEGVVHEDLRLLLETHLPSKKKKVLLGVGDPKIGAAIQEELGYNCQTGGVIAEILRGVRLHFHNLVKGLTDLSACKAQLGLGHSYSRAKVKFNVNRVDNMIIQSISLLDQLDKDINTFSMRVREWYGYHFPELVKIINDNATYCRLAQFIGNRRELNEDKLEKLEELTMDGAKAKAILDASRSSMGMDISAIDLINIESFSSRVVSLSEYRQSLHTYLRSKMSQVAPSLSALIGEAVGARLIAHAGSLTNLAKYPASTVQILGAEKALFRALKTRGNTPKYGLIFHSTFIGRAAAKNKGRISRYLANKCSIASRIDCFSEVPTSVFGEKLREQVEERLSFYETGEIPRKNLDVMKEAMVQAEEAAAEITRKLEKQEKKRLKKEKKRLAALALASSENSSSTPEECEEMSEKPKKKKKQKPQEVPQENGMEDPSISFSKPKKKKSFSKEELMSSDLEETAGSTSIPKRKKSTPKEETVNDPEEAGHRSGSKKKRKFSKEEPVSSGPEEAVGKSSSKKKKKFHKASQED
Sequence of UniProt O75582 (O75582 whole entry, looked up, one chain of several): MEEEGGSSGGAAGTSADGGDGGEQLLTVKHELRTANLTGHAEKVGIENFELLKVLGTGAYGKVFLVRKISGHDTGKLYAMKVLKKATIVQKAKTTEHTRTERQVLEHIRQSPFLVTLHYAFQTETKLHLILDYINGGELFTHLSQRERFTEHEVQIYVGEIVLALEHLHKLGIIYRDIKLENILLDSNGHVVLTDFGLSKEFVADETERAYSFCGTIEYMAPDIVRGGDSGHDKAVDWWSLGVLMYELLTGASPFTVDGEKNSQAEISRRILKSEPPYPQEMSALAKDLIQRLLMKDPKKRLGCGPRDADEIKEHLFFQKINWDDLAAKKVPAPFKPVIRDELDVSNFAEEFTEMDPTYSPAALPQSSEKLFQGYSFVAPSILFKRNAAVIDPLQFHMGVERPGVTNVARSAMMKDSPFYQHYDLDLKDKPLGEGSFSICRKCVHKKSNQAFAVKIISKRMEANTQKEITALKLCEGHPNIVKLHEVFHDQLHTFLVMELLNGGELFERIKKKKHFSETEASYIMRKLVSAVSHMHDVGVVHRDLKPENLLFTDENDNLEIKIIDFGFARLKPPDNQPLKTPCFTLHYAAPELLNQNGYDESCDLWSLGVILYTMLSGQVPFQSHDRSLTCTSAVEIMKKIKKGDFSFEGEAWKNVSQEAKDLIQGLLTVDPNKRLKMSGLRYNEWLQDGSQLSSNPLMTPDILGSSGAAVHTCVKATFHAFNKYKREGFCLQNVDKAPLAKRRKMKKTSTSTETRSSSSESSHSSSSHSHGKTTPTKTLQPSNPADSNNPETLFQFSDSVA
Sequence of UniProt P28070 (P28070 whole entry): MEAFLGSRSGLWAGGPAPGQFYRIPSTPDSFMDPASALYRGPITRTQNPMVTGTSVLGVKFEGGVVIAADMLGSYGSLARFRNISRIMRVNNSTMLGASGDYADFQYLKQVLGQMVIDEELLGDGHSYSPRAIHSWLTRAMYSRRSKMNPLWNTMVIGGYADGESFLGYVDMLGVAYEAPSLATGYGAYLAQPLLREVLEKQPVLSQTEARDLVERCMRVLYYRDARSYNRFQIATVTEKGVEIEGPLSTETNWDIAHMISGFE
Sequence of UniProt P50583 (P50583 whole entry): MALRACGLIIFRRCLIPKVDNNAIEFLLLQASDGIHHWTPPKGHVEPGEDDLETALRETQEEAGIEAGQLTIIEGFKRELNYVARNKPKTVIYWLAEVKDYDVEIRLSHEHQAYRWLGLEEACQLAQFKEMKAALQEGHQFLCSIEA
Sequence of UniProt P50897 (P50897 whole entry): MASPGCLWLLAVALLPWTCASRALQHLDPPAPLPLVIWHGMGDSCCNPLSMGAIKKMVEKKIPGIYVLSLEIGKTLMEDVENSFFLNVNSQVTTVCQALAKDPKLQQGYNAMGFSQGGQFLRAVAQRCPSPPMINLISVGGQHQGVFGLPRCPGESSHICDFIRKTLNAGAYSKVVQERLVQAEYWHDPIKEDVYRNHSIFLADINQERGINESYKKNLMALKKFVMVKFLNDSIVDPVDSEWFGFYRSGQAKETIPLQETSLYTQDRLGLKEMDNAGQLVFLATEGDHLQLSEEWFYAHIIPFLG
Sequence of UniProt P17096 (P17096 whole entry): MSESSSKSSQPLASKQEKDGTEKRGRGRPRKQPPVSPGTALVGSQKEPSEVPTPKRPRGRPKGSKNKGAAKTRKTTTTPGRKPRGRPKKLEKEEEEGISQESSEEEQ
Sequence of UniProt P04150 (P04150 whole entry): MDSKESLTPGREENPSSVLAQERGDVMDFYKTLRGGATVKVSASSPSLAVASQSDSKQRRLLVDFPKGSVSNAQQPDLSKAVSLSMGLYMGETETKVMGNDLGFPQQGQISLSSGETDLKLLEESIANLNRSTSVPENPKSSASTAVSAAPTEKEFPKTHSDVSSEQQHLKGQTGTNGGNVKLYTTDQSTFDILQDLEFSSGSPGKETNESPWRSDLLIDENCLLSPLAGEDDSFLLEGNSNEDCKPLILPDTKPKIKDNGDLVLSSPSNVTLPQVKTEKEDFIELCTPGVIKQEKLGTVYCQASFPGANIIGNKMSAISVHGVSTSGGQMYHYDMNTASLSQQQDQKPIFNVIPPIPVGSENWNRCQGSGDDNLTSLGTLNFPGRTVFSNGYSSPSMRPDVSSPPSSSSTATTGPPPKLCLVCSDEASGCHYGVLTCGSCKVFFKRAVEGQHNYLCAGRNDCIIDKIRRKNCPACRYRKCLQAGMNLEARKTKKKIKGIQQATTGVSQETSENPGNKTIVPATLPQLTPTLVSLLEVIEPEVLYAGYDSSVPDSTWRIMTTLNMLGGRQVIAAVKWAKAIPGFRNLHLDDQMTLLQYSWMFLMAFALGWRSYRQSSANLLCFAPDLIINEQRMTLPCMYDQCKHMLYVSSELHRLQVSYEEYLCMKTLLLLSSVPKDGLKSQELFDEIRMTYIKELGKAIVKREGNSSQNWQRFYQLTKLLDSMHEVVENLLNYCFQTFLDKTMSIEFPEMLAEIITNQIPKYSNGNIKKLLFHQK
Sequence of UniProt P30405 (P30405 whole entry): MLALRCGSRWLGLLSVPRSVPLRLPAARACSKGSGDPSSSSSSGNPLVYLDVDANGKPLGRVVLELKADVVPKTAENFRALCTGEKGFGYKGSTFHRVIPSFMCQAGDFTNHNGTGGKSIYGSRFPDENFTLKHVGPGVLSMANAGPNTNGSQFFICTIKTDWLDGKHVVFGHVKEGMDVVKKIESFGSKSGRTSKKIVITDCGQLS
Sequence of UniProt O75170 (O75170 whole entry): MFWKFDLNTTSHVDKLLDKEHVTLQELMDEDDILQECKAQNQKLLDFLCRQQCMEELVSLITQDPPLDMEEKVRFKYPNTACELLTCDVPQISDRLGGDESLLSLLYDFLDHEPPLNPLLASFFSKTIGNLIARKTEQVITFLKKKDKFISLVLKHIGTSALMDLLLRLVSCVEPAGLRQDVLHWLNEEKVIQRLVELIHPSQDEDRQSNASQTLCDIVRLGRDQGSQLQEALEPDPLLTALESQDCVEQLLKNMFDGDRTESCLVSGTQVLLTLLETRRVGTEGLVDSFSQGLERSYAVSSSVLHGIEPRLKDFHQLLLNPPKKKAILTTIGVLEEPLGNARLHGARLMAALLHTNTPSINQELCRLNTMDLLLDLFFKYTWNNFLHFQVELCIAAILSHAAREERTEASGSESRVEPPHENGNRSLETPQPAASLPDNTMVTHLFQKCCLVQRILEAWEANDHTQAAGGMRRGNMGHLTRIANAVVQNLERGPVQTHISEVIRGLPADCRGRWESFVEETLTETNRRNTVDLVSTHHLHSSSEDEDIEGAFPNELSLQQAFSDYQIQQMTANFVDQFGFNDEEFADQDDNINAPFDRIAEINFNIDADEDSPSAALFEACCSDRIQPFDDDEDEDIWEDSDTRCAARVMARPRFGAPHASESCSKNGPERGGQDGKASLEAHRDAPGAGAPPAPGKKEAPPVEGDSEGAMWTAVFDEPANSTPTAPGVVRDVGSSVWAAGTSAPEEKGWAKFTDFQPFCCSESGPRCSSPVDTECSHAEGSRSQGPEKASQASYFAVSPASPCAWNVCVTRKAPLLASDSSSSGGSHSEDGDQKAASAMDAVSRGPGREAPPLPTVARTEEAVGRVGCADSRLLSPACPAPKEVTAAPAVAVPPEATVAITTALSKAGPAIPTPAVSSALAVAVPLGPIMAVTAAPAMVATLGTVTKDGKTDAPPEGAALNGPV
Sequence of UniProt O15111 (O15111 whole entry): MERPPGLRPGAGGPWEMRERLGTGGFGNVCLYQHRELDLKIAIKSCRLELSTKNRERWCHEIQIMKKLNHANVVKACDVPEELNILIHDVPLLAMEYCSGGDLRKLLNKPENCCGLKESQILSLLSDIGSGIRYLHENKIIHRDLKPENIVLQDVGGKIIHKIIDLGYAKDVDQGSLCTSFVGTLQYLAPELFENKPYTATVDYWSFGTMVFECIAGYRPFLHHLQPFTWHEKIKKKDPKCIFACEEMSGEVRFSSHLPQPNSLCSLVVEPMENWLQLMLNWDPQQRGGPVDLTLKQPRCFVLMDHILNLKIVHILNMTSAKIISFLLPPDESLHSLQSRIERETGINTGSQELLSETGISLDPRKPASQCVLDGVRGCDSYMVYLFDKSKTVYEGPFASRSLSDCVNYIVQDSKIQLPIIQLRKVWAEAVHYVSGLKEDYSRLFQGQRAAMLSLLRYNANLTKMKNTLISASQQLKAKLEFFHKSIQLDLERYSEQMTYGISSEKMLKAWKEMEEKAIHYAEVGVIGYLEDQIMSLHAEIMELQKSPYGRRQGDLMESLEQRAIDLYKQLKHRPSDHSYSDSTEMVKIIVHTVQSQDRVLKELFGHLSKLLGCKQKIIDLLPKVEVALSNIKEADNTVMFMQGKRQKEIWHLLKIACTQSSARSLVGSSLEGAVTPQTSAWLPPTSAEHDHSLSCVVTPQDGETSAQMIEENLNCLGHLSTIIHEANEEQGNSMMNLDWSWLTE

Target	NP40-soluble protein abundance
P15531-2|P22392-2|Q32Q12 (UniProt Q32Q12+P22392+P15531)	0.983 ± 0.029
UniProt P17096|P17096-2	1.06 ± 0.062
ARID1A (UniProt O14497)	0.993 ± 0.031
ARPC1B (UniProt O15143)	1 ± 0.045
CDC34 (UniProt P49427)	1.69 ± 0.2
PPT1 (UniProt P50897)	0.888 ± 0.06
AKR1A1 (UniProt P14550)	0.93 ± 0.035
PSMB4 (UniProt P28070)	0.926 ± 0.12
UniProt O95758-2|O95758-6|O95758|O95758-1|O95758-4|O95758-5|O95758-7	1.02 ± 0.074
UniProt O75170|O75170-2|O75170-3|O75170-4|O75170-5	1 ± 0.15
J3QQJ5|Q9Y2L5 (UniProt Q9Y2L5)	1.09 ± 0.062
TIMM23 (UniProt O14925)	0.979 ± 0.016
UniProt P30622|P30622-1	0.996 ± 0.068
UniProt P49840	0.981 ± 0.028
UniProt O00567	1.05 ± 0.035
UniProt O60861|O60861-1|O60861-4	1 ± 0.02
XPO1 (UniProt O14980)	1.01 ± 0.027
UniProt P04150|P04150-10|P04150-2|P04150-3|P04150-5|P04150-6|P04150-7|P04150-8|P04150-9|P04150-11|P04150-12|P04150-13	0.899 ± 0.13
UniProt O75582|A0A0A0MQV2	1.05 ± 0.079
PPIF (UniProt P30405)	0.881 ± 0.08
HMGN4 (UniProt O00479)	1.08 ± 0.057
UniProt O15111	1.03 ± 0.04
DNAJC8 (UniProt O75937)	0.838 ± 0.14
NUDT2 (UniProt P50583)	0.93 ± 0.17
